Test results from PubChem BioAssay (NCI).
Where “and” joins values, the source holds several entries; their conditions need not be identical. Equal entries are not always repeated. This is part of a sample that, as a whole, favours compounds with a hit. Of some 83,000 tested, about 20% had one in any assay.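 Method: cells in 96-well plates; compound added at one concentration; 48 h incubation; percent growth measured; values under 10 scored active.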 Calls of active or inactive are those of the source.

The molecules below were run on MDA-MB-468 breast (assay: NCI-60 one-dose screen, 48 h (100 = growth as untreated, 0 = no growth, -100 = all killed)). Conditions: 10 µM unless noted.

Q: O=C(CSC(=S)n1cnnc1)NC(=O)c1ccccc1 was tested. Which growth did it give?
A: 119% (inactive)

Q: Which growth does the source give for CC(=O)CC(=O)c1ccccc1.[Cu+2] here?
A: 96.7% (inactive)

Q: With O=C1OCC2=C1C(c1ccc(Cl)c(Cl)c1)c1cc3c(cc1N2CCO)CCC3 (stereo not given) as the molecule, how does the growth read?
A: 22.9% (inactive)

Q: How did the growth turn out when Cc1ccc(CNc2ccc(Cl)cc2NCc2ccc(C)c(O)c2)cc1O was run?
A: 32.5% (inactive)

Q: With Cn1ccnc1C(=O)/C=C/c1ccc(CC(=O)Nc2ccc(S(F)(F)(F)(F)F)cc2)cc1 as the molecule, how does the growth read?
A: -22.9% (active)

Q: How did the growth turn out when O=C1/C(=C/c2ccc(Cl)cc2)CN(Cc2cn(CCNc3ccnc4cc(Cl)ccc34)nn2)C/C1=C\c1ccc(Cl)cc1 was run?
A: -76.2% (active)

Q: For CCC1CCc2nc3sc(C(=O)Nc4ccccc4C)c(N)c3cc2C1 (stereo not given), which growth is on record?
A: -0.179% (active)

Q: With CCOC(=O)CCCC(=O)OCC as the molecule, how does the growth read?
A: 116% (inactive)

Q: Cc1ccc(S(=O)(=O)N2CCCC2CO)cc1 (stereo not given) was tested. Which growth did it give?
A: 86.3% (inactive)

Q: Cc1[nH]c(C(=O)Nc2ccccc2OCc2cccc(C(=O)NC3CCCNC3)c2)c(Cl)c1Cl (stereo not given) was tested. Which growth did it give?
A: -80.6% (active)

Q: How did the growth turn out when COc1cc(/C=C2\C(=O)ON=C2C)cc(OC)c1OC was run?
A: 107% (inactive)

Q: For O=C(Nc1ccc2ncnc(Nc3ccc(F)c(Cl)c3)c2c1)c1cccs1, which growth is on record?
A: -23.8% (active)

Q: c1ccc(Sc2ccccc2)cc1 was tested. Which growth did it give?
A: 102% (inactive)

Q: How did the growth turn out when O=C(CI)OCC(COC(=O)CI)OC(=O)CI was run?
A: 51.6% (inactive)

Q: Which growth does the source give for C=C(C)[C@@H]1CC[C@]2(C(=O)NC3CCCCC3)CC[C@]3(C)[C@H](CC[C@@H]4[C@@]5(C)CCCNC(C)(C)[C@@H]5CC[C@]43C)[C@@H]12 here?
A: -85.4% (active)

Q: Which growth does the source give for O=C(CSc1nc2ccc([N+](=O)[O-])cc2[nH]1)Nc1ccc([N+](=O)[O-])cc1 here?
A: -12.4% (active)

Q: CC1NC(C)c2ccc3ccccc3c2O1 (stereo not given) was tested. Which growth did it give?
A: 109% (inactive)

Q: Which growth does the source give for Cn1cc(-c2noc(-c3cn(C)c4ncc(F)cc34)n2)c2ccccc21 here?
A: 36.2% (inactive)

Q: Which growth does the source give for COc1cccc(-c2nnc(COc3ccc(-c4nc5ccccc5[nH]4)cc3OC)o2)c1 here?
A: 84.6% (inactive)

Q: How did the growth turn out when CCCC1OC(c2ccco2)OCC1CC (stereo not given) was run?
A: 118% (inactive)

Q: How did the growth turn out when Cc1ccc(S(=O)(=O)Nc2nc3ccccc3nc2Nc2ccc3nsnc3c2)cc1 was run?
A: 27.4% (inactive) and 35.8% (inactive)

Q: Which growth does the source give for COc1ccc(C(=O)c2sc3nc(-c4cccs4)ccc3c2N)cc1OC here?
A: 8.13% (active)

Q: CCNC(=O)Nc1ccc(-c2nc3c(c(N4CCOC[C@@H]4C)n2)CCN(C2COC2)C3)cc1 was tested. Which growth did it give?
A: 13.5% (inactive) and -25.6% (active)

Q: For Cn1ccnc1C(=O)C(=O)Nc1ccc(CC(=O)Nc2ccccc2)cc1, which growth is on record?
A: 109% (inactive)

Q: How did the growth turn out when O=C(/C=C/c1ccc(O)c(O)c1)N1CCN(c2ccc(Cl)cc2)CC1 was run?
A: 39.7% (inactive)

Q: CCc1nn(Cc2ccccc2)c2nc(C)c(CCc3ccccc3)c(Cl)c12 was tested. Which growth did it give?
A: 88.3% (inactive)

Q: COc1ccc(/C(C)=C(\c2ccc(Cl)cc2)c2ccc(OCCN)cc2)cc1 was tested. Which growth did it give?
A: 67.2% (inactive)

Q: O=C(CCc1nnc2sc(-c3ccc(Cl)cc3Cl)nn12)c1nc2ccccc2[nH]1 was tested. Which growth did it give?
A: -56.2% (active)

Q: With O=C(Nc1ccc2ncnc(Nc3cccc(C(F)(F)F)c3)c2c1)c1cccs1 as the molecule, how does the growth read?
A: -2.49% (active)

Q: With CCN1CCN(CCNc2nccc(-c3c(-c4cccc(O)c4)nc4sccn34)n2)S1(=O)=O as the molecule, how does the growth read?
A: 86.7% (inactive) and 81.1% (inactive)

Q: With O=C(Nc1ccc(CN2CCc3nc4cc(O)c(O)cc4cc32)cc1)c1ccc(Cl)c(Cl)c1 as the molecule, how does the growth read?
A: 97.4% (inactive)

Q: For C=C1C(=O)O[C@H]2[C@H]1CC/C(COC(=O)N1CCC[C@H]1C(=O)Nc1ccc(OC)c(C(N)=O)c1O)=C\CC[C@@]1(C)O[C@@H]21, which growth is on record?
A: -4.47% (active)

Q: How did the growth turn out when CCCC[N+]1(C)CCN=C1Cc1ccccc1 (stereo not given) was run?
A: 82.3% (inactive)

Q: With Cn1cc(C(=O)NCCC(=N)N)cc1NC(=O)CN=C(N)N as the molecule, how does the growth read?
A: 96.7% (inactive)

Q: COc1cc(CNC(=O)CCCC/C=C/C(C)C)ccc1OCc1cn(-c2cccc([N+](=O)[O-])c2)nn1 was tested. Which growth did it give?
A: 72.3% (inactive)

Q: Which growth does the source give for COC1=CC(=O)c2nc(Cl)ccc2C1=O here?
A: -51% (active)

Q: How did the growth turn out when Fc1ccc(CNc2cccc3[nH]c(C(F)(F)F)nc23)cc1 was run?
A: 99.7% (inactive)

Q: NC(N)=NS(=O)(=O)c1ccc(N=NC2C(=O)NN(c3ccccc3)C2=O)cc1 (stereo not given) was tested. Which growth did it give?
A: 96.6% (inactive)

Q: O=C1c2ccccc2-c2cn(Cc3ccccc3)c3cccc(c23)C1c1cccnc1 (stereo not given) was tested. Which growth did it give?
A: 27.9% (inactive)

Q: How did the growth turn out when COc1cc(/C=C2\CCCC3=C2N=C2SC(C)=CN2C3c2cc(OC)c(OC)c(OC)c2)cc(OC)c1OC (stereo not given) was run?
A: -20.7% (active)
